# The supplement of paper PMC12024529
# Tested on: HEK293 WT BDD-FVIII-Gluc
# Assay: secreted FVIII-Gluc luciferase Z-score vs DMSO control; higher = more FVIII-Gluc secretion
# Settings: 5 µM
# Protocol: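 Natural plant-compound library (480 compounds, ST catalogue IDs) screened on HEK293 cells stably expressing WT BDD-FVIII-Gaussia luciferase fusion at 5 µM. Secreted Gluc activity in the medium is given as a Z-score relative to DMSO controls.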
row,SMILES,secreted FVIII-Gluc luciferase Z-score
1,O=C1CCCC2[C@@H]3CCCN4CCC[C@H](CN12)[C@H]34 (stereo not given in full),0.572
2,COc1cc2c(cc1OC)-c1c(OC)c(OC)c(CO)c3c1C(C2)N(C)CC3 (stereo not given),-0.0378
3,O=c1cccc2n1C[C@@H]1CNC[C@H]2C1,0.0778
4,CC1(C)S[C@@H]2[C@H](N)C(=O)N2[C@H]1C(=O)O,-1.19
5,CC(C)C[C@H]1C(=O)N2CCC[C@H]2[C@]2(O)O[C@](NC(=O)[C@@H]3C=C4c5cccc6[nH]cc(c56)C[C@H]4N(C)C3)(C(C)C)C(=O)N12,0.241
6,CCCCCC[C@H]1C(=O)O[C@H](C)[C@H](NC(=O)c2cccc(NC=O)c2O)C(=O)O[C@@H](C)[C@@H]1OC(=O)CC(C)C,-3.29
7,C=C(C)[C@H]1Cc2c(ccc3c2O[C@@H]2COc4cc(OC)c(OC)cc4[C@@H]2C3=O)O1,-5.82
8,C[C@]12CC[C@H](O)CC1=CC[C@@H]1[C@@H]2CC[C@]2(C)C(=O)CC[C@@H]12,1.29
9,COc1ccc2c(c1O)-c1c(OC)c(OC)cc3c1C(C2)N(C)CC3 (stereo not given),0.615
10,CC(C)(O)[C@@H]1[C@H]2OC(=O)[C@@H]1[C@]1(O)C[C@H]3O[C@]34C(=O)O[C@H]2[C@]14C,-0.634
11,CC1CC[C@@]2(OC1)O[C@H]1[C@@H](O)[C@H]3[C@@H]4CC[C@H]5C[C@@H](O[C@@H]6O[C@H](CO)[C@H](O[C@@H]7O[C@H](CO)[C@@H](O)[C@H](O[C@@H]8OC[C@@H](O)[C@H](O)[C@H]8O)[C@H]7O[C@@H]7O[C@H](CO)[C@@H](O)[C@H](O[C@@H]8O[C@H](CO)[C@@H](O)[C@H](O)[C@H]8O)[C@H]7O)[C@H](O)[C@H]6O)[C@H](O)C[C@]5(C)[C@H]4CC[C@]3(C)[C@H]1[C@@H]2C (stereo not given in full),0.427
12,CC1=CC(=O)c2c(O)cccc2C1=O,-2.68
13,CC(C)[C@@]1(NC(=O)[C@@H]2C[C@@H]3c4cccc5[nH]cc(c45)C[C@H]3N(C)C2)O[C@@]2(O)[C@@H]3CCCN3C(=O)[C@H](Cc3ccccc3)N2C1=O,-0.176
14,COc1cc([C@@H]2c3cc4c(cc3[C@H](O)[C@H]3COC(=O)[C@H]23)OCO4)cc(OC)c1OC,-3.94
15,C/C=C1/CN2CC[C@]34C(=C(C=O)[C@H]1C[C@H]23)Nc1ccccc14,0.372
16,C=C(C)[C@@H]1[C@H]2OC(=O)[C@@H]1[C@]1(O)C[C@H]3O[C@]34C(=O)O[C@H]2[C@]14C,0.972
17,Oc1ccc(CC2NCCc3cc(O)c(O)cc32)cc1O (stereo not given),0.392
18,COC1=CC2C3Cc4ccc(OC)c(O)c4C2(CCN3C)CC1=O (stereo not given),-0.0187
19,CN1C[C@H](CNC(=O)OCc2ccccc2)C[C@@H]2c3cccc4c3c(cn4C)C[C@H]21,-0.629
20,C[C@@H]1O[C@@H](O[C@H]2C[C@@H](O)[C@]3(CO)[C@H]4[C@H](O)C[C@]5(C)[C@@H](C6=CC(=O)OC6)CC[C@]5(O)[C@@H]4CC[C@]3(O)C2)[C@H](O)[C@H](O)[C@H]1O,-3.87

row,SMILES,secreted FVIII-Gluc luciferase Z-score
1,CCC1CN2CCC1CC2C(O)c1ccnc2ccc(OC)cc12 (stereo not given),-0.168
2,COc1cc2c(cc1O)-c1c(O)c(OC)cc3c1[C@H](C2)N(C)CC3,0.6
3,CNC1C2CN3CCC(O2)C13 (stereo not given),-1.02
4,O=CN1C[C@@H]2C[C@H](C1)c1cccc(=O)n1C2,0.583
5,CC(C)C1(NC(=O)[C@@H]2C=C3c4cccc5[nH]cc(c45)C[C@H]3N(C)C2)O[C@@]2(O)[C@@H]3CCCN3C(=O)[C@H](Cc3ccccc3)N2C1=O (stereo not given in full),1.35
6,CC1CC[C@@]2(NC1)O[C@H]1C[C@H]3[C@@H]4CC=C5C[C@@H](O)CC[C@]5(C)[C@H]4CC[C@]3(C)[C@H]1[C@@H]2C (stereo not given in full),-1.02
7,COc1cc2c(cc1OC)-c1c(OC)c(OC)c(C=O)c3c1[C@H](C2)N(C)CC3,0.0709
8,COc1cc2c(cc1OC)C13CCN4CC5=CCOC6CC(=O)N2C1C6C5CC43 (stereo not given),0.159
9,C[C@]12CC[C@H](O)C[C@@H]1CC[C@@H]1[C@@H]2CC[C@]2(C)C(=O)CC[C@@H]12,0.049
10,COc1ccc2c(c1OC)CN1CCc3cc4c(cc3C1C2)OCO4 (stereo not given),0.658
11,C=CCCN1C[C@@H]2C[C@@H](C1)c1cccc(=O)n1C2,-0.00507
12,COc1ccc(Cc2nccc3cc(OC)c(OC)cc23)cc1OC,-0.721
13,COc1ccc2c(c1OC)C(=O)O[C@H]2[C@@H]1c2cc3c(cc2CCN1C)OCO3,0.0229
14,CN1Cc2c(ccc3c2OCO3)C2C(O)Cc3cc4c(cc3C21)OCO4 (stereo not given),-5.22
15,CC1CCC2C(C)C(=O)OC3OC4(C)CCC1C32OO4 (stereo not given),-0.111
16,C[C@H]1C(=O)O[C@H]2CCN3CC=C(COC(=O)[C@](C)(O)[C@@]1(C)O)C23 (stereo not given in full),0.0827
17,CN1C[C@H](C(=O)N[C@]2(C)O[C@@]3(O)[C@@H]4CCCN4C(=O)[C@H](Cc4ccccc4)N3C2=O)C[C@@H]2c3cccc4[nH]cc(c34)C[C@H]21,0.0715
18,C=C[C@H]1CN2CCC1CC2c1[nH]c2ccccc2c1CCO (stereo not given in full),0.502
19,c1cc2c(cc1C1OCC3C(c4ccc5c(c4)OCO5)OCC13)OCO2 (stereo not given),-0.0258
20,COc1cc2c(cc1O)CC1c3c(cc(O)c(OC)c3-2)CCN1C (stereo not given),-0.91
